Measurements: PubChem BioAssay AID1159614 (National Center for Advancing Translational Sciences (NCATS), 2016)
Among all 45,000 compounds or so, about 65 (0.1%) were called active. This is one part of a sample in which actives are shown more often than they occur. The call rests on the fitted dose curve; in most records, active means well fitted activation curve with a large enough effect; inconclusive means small, poorly fitted or top-dose-only effect; inactive means no such curve, though single readings can be large or run the other way.

Biological target: Galactocerebrosidase (Homo sapiens) (UniProt P54803)
Sequence (P54803 whole entry G286D): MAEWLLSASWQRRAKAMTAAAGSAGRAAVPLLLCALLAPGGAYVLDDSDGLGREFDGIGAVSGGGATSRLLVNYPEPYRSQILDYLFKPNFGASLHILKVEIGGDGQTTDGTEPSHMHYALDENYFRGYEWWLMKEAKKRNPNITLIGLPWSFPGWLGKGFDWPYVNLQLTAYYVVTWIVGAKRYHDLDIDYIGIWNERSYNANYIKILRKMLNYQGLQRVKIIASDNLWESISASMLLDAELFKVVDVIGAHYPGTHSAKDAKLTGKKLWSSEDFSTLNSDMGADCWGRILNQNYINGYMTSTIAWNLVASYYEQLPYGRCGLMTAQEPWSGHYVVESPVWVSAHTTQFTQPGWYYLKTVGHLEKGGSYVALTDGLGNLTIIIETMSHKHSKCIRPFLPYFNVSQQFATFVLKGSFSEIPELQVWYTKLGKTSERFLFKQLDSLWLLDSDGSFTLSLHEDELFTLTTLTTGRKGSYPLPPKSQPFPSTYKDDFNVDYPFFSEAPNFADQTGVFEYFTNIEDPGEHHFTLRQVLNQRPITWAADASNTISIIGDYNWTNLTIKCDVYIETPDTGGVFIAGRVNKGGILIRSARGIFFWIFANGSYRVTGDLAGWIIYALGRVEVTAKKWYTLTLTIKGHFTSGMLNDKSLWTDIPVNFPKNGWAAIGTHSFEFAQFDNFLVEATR
Experiment: A Novel Cell-Based Assay to Identify Small Molecules for B -Galactocerebrosidase; further: nearly all actives have a fitted effect of over 65% in size
Details: 145M-Twi-hGALC-G270D cells (Twitcher mouse brain line with human GALC G270D), HMU-beta-Gal fluorescence, 48 h; series mostly up to 57.5 µM
Description: Lysosomal storage diseases (LSDs) are caused by genetic mutations in genes encoding proteins important for normal lysosomal function. Globoid cell leukodystrophy (GLD), mostly known as Krabbe disease, is a prototype of the neurological LSDs caused by deficiency of beta-galactocerebrosidase (GALC). In brain specimens of GLD patients, psychosine levels are substantially elevated. At elevated concentrations, psychosine becomes cytotoxic to neuronal cells, particularly to oligodendrocytes (OLG), neural cells responsible for myelin formation. Therefore, the biochemical disturbances in GLD are manifested by different degrees of brain demyelination resulting in a broad spectrum of neurological manifestations. Most of the FDA-approved therapies are based on enzyme replacement therapeutic (ERT) agents, which treat non-neurological symptoms of Gaucher disease, Fabry disease, few mucopolysaccharidoses and Pompe disease. Unfortunately, in GLD, a primarily neurological LSD, ERT agents, as large molecular weight molecules unable to cross the blood-brain barrier, which makes this an inefficacious therapeutic approach. In GLD, increasing the residual GALC activity just above the critical threshold (~10% of wild type enzymatic activity), the cytotoxic levels of psychosine will be reduced, avoiding the OLGs apoptosis and the subsequent demyelination process. This will translate in disease stabilization and amelioration of GLD patient symptoms.
A cell-based assay in 1,536-well plate format was developed to implement a quantitative high-throughput screening (qHTS) assay using GLD-disease relevant cells to identify small molecules that produce enhancements of the residual enzymatic activity levels of mutants GALC found and prevalent in GLD patients. Compounds that are active may therefore have some therapeutic application for GLD. After the treatment of live cells for a determined period, using a fluorescent GALC specific substrate, the mutant residual GALC activity is measured. This cell-based qTHS assay was used to screen part of the MLPCN library for small molecule able to increase the mutant GALC enzymatic activity. In this assay, increased fluorescent signal corresponds to enhanced levels of mutant GALC residual enzymatic activity. Activation is the desired outcome for this assay.
NIH Chemical Genomics Center [NCGC]
NIH Molecular Libraries Probe Centers Network [MLPCN]
Assay Submitter (PI): Gustavo Maegawa MD,PhD, University of Florida, Gainesville, FL
2)#Two cell lines were established for the assay: 145M-Twi-hGALC-G270D (brain-derived Twitcher cell line stably expressing human GALC-G270D) and 145M-Twi-hGALC-WT (same 145M-Twi stably expressing human GALC wild type). The Twitcher is the murine C57B/6 model for GLD with naturally occurring homozygous nonsense GALC mutation. The 145M-Twi cell line was established at Maegawa lab (Ribbens J et al 2014).
a.#Media: DMEM/F12 (1:1) with 10% fetal bovine-serum (FBS) with penicillin/streptomycin (PS-1X - 100 I.U./mL of penicillin+100 ug/mL of streptomycin).
b.#The 6-Hexadecanoylamino-4-methylumbelliferyl-b-D-galactoside (HMU-B-gal) substrate was prepared as per Wiederschain et al 1992. Using 20-mL borosilicate tubes, 2.20 mg of HMU-b-Gal was added in each tube to prepare substrate-film with a final air-nitrogen stream evaporation to remove all diluent solvents.
c.#The HMUb-Gal substrate buffer consists of 0.2 M Na2HPO4 (sodium phosphate dibasic)/ 0.1 M Citric Acid with the pH adjusted to 5.2 using HCl. Sodium Azide at 0.02% and Sodium Taurocholate (NaTC) at 1 mg/mL were added to this substrate buffer.
d.#The HMU-b-Gal stopping buffer consist of 0.5 M NaHCO3 (sodium bicarbonate) /0.5 M Na2CO3 (sodium carbonate). […] Triton X-100 at 0.25% was added.
4)#Preparation of HMU-b-Gal substrate tubes
Adding 18.6 mL of the HMUb-Gal substrate buffer to each 20-mL tube (2.20 mg of HMU-b-Gal) will reach a concentration of 0.2 mM. Vortex well the tube until the solution is fully homogenized (clear cloudy solution). […]

Potency, inactive:
Cc1cccc(CC(=O)N2CC(=O)Nc3ccc(F)cc3C2c2ccccc2)c1 (configuration not stated)
Cc1cccc(NC(=O)c2nnn(CC(=O)Nc3ccc(C(C)C)cc3)c2N)c1C
Cc1cc(C)cc(OCC(=O)Nc2nc(-c3ccc(F)cc3)ns2)c1
Cc1cccc(NC(=O)Cn2c(C(F)(F)F)nc3ccccc32)c1C
COc1cccc(-c2cc(C(=O)Nc3ccc(C)cc3)[nH]n2)c1
CCc1cc2c(cc3c(=O)n(CC(=O)NCCc4ccc(OC)c(OC)c4)ncn32)s1
Cc1ccccc1OCC(=O)Nc1c(C(=O)Nc2ccccc2F)oc2ccccc12
CCOc1cc(C(=O)Nc2nnc3n2CCS3)cc(OCC)c1OCC
COc1cccc2c1cc1c(=O)n(CC(=O)N3CCN(c4cccc(Cl)c4)CC3)nc(C)n12
CCCn1c2ccccc2c2cnn(CC(=O)N(C)c3ccccc3CC)c(=O)c21
CCN(C(=O)c1sc2cc(OC)ccc2c1Cl)c1ccccc1
CCOC(=O)c1nnn(CC(=O)NC(=O)Nc2ccccc2F)c1C(=O)OCC
Cn1c(=O)c2c(nc(Oc3ccc(C#N)cc3)n2Cc2ccc(Cl)cc2Cl)n(C)c1=O
COc1cc(CN(CC2CCCO2)C(=O)c2ccccc2F)cc(OC)c1OC (configuration not stated)
Cc1cccn2c(=O)c(C(=O)NC(C)c3ccccc3)cnc12 (configuration not stated)
Cc1ccc(S(=O)(=O)NC2(C(F)(F)F)NC(=O)N(CCc3ccccc3)C2=O)cc1 (configuration not stated)
COc1ccc(CC(=O)Nc2nnc3n2CCS3)cc1OC
COc1cccc(C2C(C(=O)Nc3ccc(C)cc3C)=C(C)Nc3c(C(=O)Nc4ccccc4)cnn32)c1 (configuration not stated)
Cc1ccc(-c2nc3ccccn3c2Nc2c(C)cccc2C)o1
Brc1ccc2c(c1)NC(c1cccnc1)=NC(c1ccccc1)=N2
COC(=O)c1ccc(NC(=O)CCc2c(C)nc3c(c(C)nn3-c3ccc(C)cc3)c2C)cc1
O=C(Nc1ccccc1Cl)N1CCC(CN2CCCC2)CC1
COc1cc(Cl)c(NC(=O)C(NS(=O)(=O)c2cccs2)C(C)C)c(OC)c1 (configuration not stated)
O=C(NC1CC(=O)N(c2ccc(F)cc2)C1)c1ccc(S(=O)(=O)N2CCCC2)cc1 (configuration not stated)
CCc1cc2c(cc3c(=O)n(CC(=O)N4CCN(c5cc(Cl)ccc5C)CC4)nc(CC)n32)s1
Cc1cccc(Cn2c(SCc3ccc(C(=O)N4CCC(C)CC4)cc3)nc3ccncc32)c1
COc1ccc2cc(CNc3ccc(OC)c(OC)c3)c(=O)n(CC(=O)Nc3ccccc3F)c2c1
